Compound activity from PubChem BioAssay.
CBFb RUNX1 block: blocks binding between human CBF-beta and RUNX1; Q01196+Q13951; AlphaScreen CBFb-His/RUNX1-biotin binding, biochemical; Potency, µM (doses to about 59.8 µM), most hits filed as inhibitors; 230,000 tested, under 10 active
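Interaction loss through any mechanism counts as activity. Pre-formed complex of His-CBF-beta and biotin-RUNX1 (30 nM apiece) is incubated with compound 15 min, then with 50 ng nickel and 50 ng streptavidin beads for 90 min before AlphaScreen detection.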
N370S GC: inhibits or activates N370S mutant glucocerebrosidase; 330,000 tested, 0.092% active; P04062; N370S GC spleen homogenate, 4MU-glucoside fluorescence; Potency, µM (highest dose often 59.4 µM), hits mostly inhibitors; AID 2101
Anesthetic bind: binds horse apoferritin like a general anesthetic; 350,000 tested, 0.074% active; AID 485281; apoferritin/1-aminoanthracene competitive binding, fluorescence; P02791; Potency, µM (highest dose often 77.5 µM), usual class: inhibitors; further: nearly all actives have a fitted effect of over 20% in size
Target sequence (P02791 2-175 limits assumed): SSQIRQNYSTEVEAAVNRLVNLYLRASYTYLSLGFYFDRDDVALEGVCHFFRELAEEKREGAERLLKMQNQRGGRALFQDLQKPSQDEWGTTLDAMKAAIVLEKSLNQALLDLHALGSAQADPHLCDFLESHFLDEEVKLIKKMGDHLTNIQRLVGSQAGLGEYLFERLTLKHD
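Steps: apoferritin (10 uM) was premixed with half-saturated 1-AMA in PBS, compounds were pin-transferred, plates stood 10 min at room temperature, fluorescence was read at 380/535 nm, and curves were fitted with a Hill equation.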
ClpP mod: qHTS Assay for Activators of ClpP; ATP-dependent Clp protease proteolytic subunit (Bacillus subtilis (strain 168)), P80244; purified B. subtilis ClpP, FRET peptide cleavage, 20 min; Potency, µM (series often up to 57.5 µM); 340,000 tested, 1.9% active; AID 651965, 2013; active means well fitted falling curve with a large enough effect; inconclusive means small, poorly fitted or top-dose-only effect; inactive means no such curve, though single readings can be large or run the other way; further: the source files actives as falling curves though it sought activators and does not explain the sign; nearly all actives have a fitted effect of over 65% in size
Target sequence (P80244 whole entry, looked up): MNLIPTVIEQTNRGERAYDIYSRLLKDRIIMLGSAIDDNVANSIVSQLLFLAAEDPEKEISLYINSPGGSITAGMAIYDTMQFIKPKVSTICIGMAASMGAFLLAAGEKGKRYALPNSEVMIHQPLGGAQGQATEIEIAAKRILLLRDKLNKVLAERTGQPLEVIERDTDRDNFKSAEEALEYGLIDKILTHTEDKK
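FRET quenching reversal measured ClpP activation: 10 microg/mL B. subtilis ClpP at pH 8 with the FRET-FV decapeptide, read at 430 nm after 320 nm excitation. The 20-min minus 0-min signal was scaled between DMSO/no-enzyme wells and ADEP (5.8 microM final).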
Integrin act MD: activates integrin-mediated alleviation for muscular dystrophy. alpha7betagal myoblasts, beta-gal FDG fluorescence, 48 h. Potency, µM (top dose mostly 38.3 µM), usual class: activators. 350,000 tested, 0.064% active. AID 624291; further: nearly all actives have a fitted effect of over 60% in size
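alpha7betagal+/- myoblasts (passage 13, 250/well) treated 48 h at 37C with compounds at 1:260 dilution of DMSO stock. Lysed, then beta-galactosidase activity read as FDG fluorescence (ex 480/em 540) after 30 min, with pre-read for autofluorescence.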
Glioma ERSR ind: ER stress response induction in glioma | 420,000 tested, 0.02% active | U87-MG GRP78 promoter luciferase reporter, 16 h | Potency, µM, actives largely listed as activators; further: series mostly up to about 76 µM; nearly all actives have a fitted effect of over 35% in size
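Stably transfected U87-MG glioma cells carrying a GRP78-based luciferase sensor; 16 h compound incubation. Luminescence end-point read 10 min after Bright-Glo addition at room temperature.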
Hits are given with their value; – = inactive; ? = inconclusive; · = not tested or not shown; ! = not confirmed by another sample; [ ] = another dose, or the depositor's remark. The entries come from a sample that favours hits as a whole. Unless noted, the call rests on the fitted dose curve; in most records, active means well fitted curve in the direction sought with a large enough effect; inconclusive means small, poorly fitted or top-dose-only effect, or another doubt; inactive means no such curve, though single readings can be large; an effect the other way counts as inactive or inconclusive.

SMILES	CBFb RUNX1 block	N370S GC	Anesthetic bind	ClpP mod	Integrin act MD	Glioma ERSR ind
COc1ccc(/C=C/C(=O)NCC2Cc3cccc(-c4nc(C)cnc4C)c3O2)cc1OC (stereo not drawn)	·	·	·	·	·	–
COc1ccc(-c2cc(-c3cccs3)c(C#N)c(SCC(=O)NCc3ccccc3)n2)cc1	–	–	–	–	–	–
CN(C)c1ncnc2c1C(c1ccccc1)C(C)(C)O2 (stereo not drawn)	·	·	·	32µM	–	–
O=c1[nH]c(NCCCO)nc2c1C1(CCCC1)Cc1ccccc1-2	–	–	–	14µM	–	–
COc1cccc(C(=O)Nc2ccc3nc(SCc4ccc(C)cc4)sc3c2)c1	·	·	–	?	·	–
C(=N\NC1=Nc2cccc3cccc1c23)/c1ccccc1	–	–	–	–	–	–
Cc1ncc2c(c1CNC(=O)/C=C/c1cccs1)CCN(C(=O)c1cc(C(C)C)on1)C2	·	·	·	·	·	–
COc1cccc(-c2nc(NCCc3c[nH]c4ccc(OC)cc34)c3ccccc3n2)c1	·	14µM	–	·	·	–
CC(C)[C@H](NS(=O)(=O)c1ccccc1)C(=O)OCc1cc([N+](=O)[O-])cc2c1OCOC2	·	·	·	–	–	–
Cc1c(C(=O)N2CCCC(c3ccccc3)C2)sc2ncnc(NCCc3ccccn3)c12 (stereo not drawn)	·	·	·	·	·	–
Cc1cc2cc3c(=O)[nH]c(=O)nc-3n(CC(O)C(O)C(O)CO)c2cc1C (stereo not drawn)	·	·	·	35µM	–	–
CSc1ccc(Cl)c(C(=O)OCC(=O)Nc2ccccc2OC(F)F)c1	?	–	–	28µM	–	–
COC(=O)c1cc(C(=O)OCC(=O)Nc2ccccc2OC(F)F)cc([N+](=O)[O-])c1	–	–	–	28µM	–	–
C=CCn1cc(-c2ccccc2)cc(C#N)c1=O	–	–	–	?	–	–
c1ccc(-c2cc(-c3nnco3)c3ccccc3n2)nc1	–	–	–	·	?	–
COc1ccc(S(=O)(=O)N2CCOCC2)cc1NC(=O)Cc1ccsc1	·	·	·	20µM	–	–
O=C(NCCc1ccccn1)c1cnn(-c2ncc3c(n2)-c2ccccc2CC3)c1C1CC1	·	·	·	·	·	–
CCCCCOC(=O)c1c(N)n(CCOC)c2nc3ccccc3nc12	–	?	–	–	–	–
Cc1c(Br)c([N+](=O)[O-])nn1CC(=O)NCc1ccco1	–	–	–	35.5µM	–	–
c1ccc(-n2nc3c(ccc4cnnc43)[nH]2)cc1	–	–	–	11µM	–	–
CCCCNc1oc(-c2ccc(COc3ccc(OC)cc3)o2)nc1C#N	·	·	–	28µM	·	–
Cc1cc(=O)oc2cc(OCC(=O)NCCc3ccccc3)ccc12	·	–	–	·	–	–
Cc1cc2nc(-c3ccc(SCC(=O)Nc4ccc5c(c4)OCCO5)nc3)[nH]c2cc1C	–	–	–	–	–	–
COc1ccccc1N1CC(C)(C)C(=O)N(C(=O)c2ccc(C)cc2)C1=S	–	–	–	–	–	25.1µM
NS(=O)(=O)c1cccnc1Nc1c(Cl)cccc1Cl	–	–	–	28.2µM	–	–
SMILES	CBFb RUNX1 block	N370S GC	Anesthetic bind	ClpP mod	Integrin act MD	Glioma ERSR ind
COc1ccc(OC)c(CN2C[C@H](Sc3ccc(F)cc3)C[C@H]2C(=O)N(C)C)c1	·	·	·	·	·	–
Oc1c(Br)cc(Br)cc1CNc1cccc2cccnc12	·	–	–	–	13µM	–
Cc1ccc2c(c1)CN(CCNC(=O)C(C)Oc1ccccc1)CC(C)O2 (stereo not drawn)	·	·	·	·	·	–
Cc1[nH]c2ccccc2c1C(=O)C(C)Sc1nc2ccccc2c(=O)n1Cc1cccnc1 (stereo not drawn)	·	·	·	–	·	–
COc1ccc(-n2nc(C(=O)NCC(=O)NCC3CCCO3)c3ccccc3c2=O)c(OC)c1 (stereo not drawn)	–	–	–	–	–	–
CCOC(=O)c1cc(-c2ccc(Cl)cc2)nc2c1c(C)nn2CCC#N	–	–	–	35µM	–	–
CCNc1ccc(S(=O)(=O)N(C)C)cc1NCC(=O)Nc1ccc(F)c(Cl)c1	–	7.9µM	–	–	–	–
CCCCN(CCCC)c1ccc(Cn2ccc3ccccc32)cc1	·	·	·	–	·	–
CC1CC(C)CN(C(=S)Nc2ccc(SC(F)F)cc2)C1 (stereo not drawn)	–	–	?	28.2µM	–	–
CC(=O)C[C@H]1c2cc(F)cc(F)c2S(=O)(=O)N1C1CCN(Cc2ccccc2)CC1	·	·	·	–	·	–
CC(NC(=O)c1cccnc1)c1nnc2n1CCN(Cc1ccc(-c3ccccc3Cl)o1)CC2 (stereo not drawn)	·	·	·	·	·	–
Cc1ccc(C(=O)Nc2ccc3c(c2)nc2n3CCSC2)cc1	–	–	–	–	–	–
COc1ccc(CN2CCCC(n3cc(C(=O)N4CCCCC4)nn3)C2)cc1OC (stereo not drawn)	·	·	·	·	·	–
COC(=O)c1cc(Cc2ccc(N)c(C(=O)OC)c2)ccc1N	–	–	–	28.2µM	–	–
Cc1ccc(C(C(=O)NC(C)(C)C)N(Cc2ccco2)C(=O)Cn2nnc(-c3cccs3)n2)cc1 (stereo not drawn)	–	–	–	25µM	–	–
Cc1nc2c(C(=O)N3CCOCC3)cnn2c(C)c1Cc1ccc(Cl)cc1	–	–	–	28.2µM	–[7.66 µM]	–
Oc1cccc(-c2c3nc(c(-c4cccc(O)c4)c4ccc([nH]4)c(-c4cccc(O)c4)c4nc(c(-c5cccc(O)c5)c5ccc2[nH]5)CC4)C=C3)c1	·	·	·	·	·	–
COC(=O)Nc1ccc(S(=O)(=O)N2CCC(C(=O)N(C)C3CCCCC3)CC2)cc1	–	–	–	13µM	–	–
Cc1ccccc1CN1Cc2cccc3c2[C@H](C=CC3)CC1=O	·	·	·	–	·	–
O=C(NCCN1CCOCC1)c1cnn(-c2ncc3c(n2)-c2ccccc2CC3)c1C1CC1	·	·	·	·	·	–
Cc1nn(-c2ccccc2)c2sc(C(=O)OCc3nnc(-c4ccccc4)o3)cc12	–	–	–	14µM	–	–
Cc1ccc(CNC(=O)CCCc2cn(C)c3ccccc23)cc1	·	–	–	28µM	–	–
COc1ccc(CNC(=O)c2cc3oc4ccccc4c3n2C)cc1OC	·	·	–	25µM	·	–
COc1cc(=O)n2c(c1C(=O)N(C)Cc1cscn1)CCN(C(=O)c1ccc(C)c(C)c1)CC2	·	·	·	·	·	–
N/C(=N\OC(=O)c1ccc(=O)n(Cc2ccccc2)c1)c1ccccn1	–	–	–	28µM	?	–
Cc1ccn(CCC(=O)NCC2Cc3cc(Cl)cc(-c4ccc5[nH]ccc5c4)c3O2)n1 (stereo not drawn)	·	·	·	·	·	–
CCCCc1cc(=O)oc2cc(C)cc(OC(C)C(=O)O)c12 (stereo not drawn)	–	–	–	16µM	–	–
CC(=O)NCC(=O)OCC(=O)c1ccc2ccccc2c1	–	·	–	28µM	–	–
Cc1ccc(OCC(=O)Nc2cccc(S(=O)(=O)NC3=NCCCCC3)c2)cc1C	·	–	–	14µM	–	–
O=C(CCN1CCCCCC1)Nc1ccc2c(c1)OCCO2	–	–	–	14.1µM	–	–
